Laboratory results: PubChem BioAssay AID652162 (Broad Institute, 2013)
The whole screen tested about 350,000 compounds, of which about 840 (0.24%) were called active. Cut-off read from the data, not from the text of the source: active = inhibition above about 10%; inactive = the rest. Shown is part of a subset that was picked to be rich in actives.

Target: Toxin B (Clostridioides difficile) (UniProt P18177)
Test: TcdB glycohydrolase inhibitors, primary screen, biochemical, single point, plate reader (AID 652162)
Details: TcdB glycohydrolase enzymatic assay, at 9.99 µM, hits give high values

Sequence of Toxin B (Clostridioides difficile) (P18177 whole entry, looked up): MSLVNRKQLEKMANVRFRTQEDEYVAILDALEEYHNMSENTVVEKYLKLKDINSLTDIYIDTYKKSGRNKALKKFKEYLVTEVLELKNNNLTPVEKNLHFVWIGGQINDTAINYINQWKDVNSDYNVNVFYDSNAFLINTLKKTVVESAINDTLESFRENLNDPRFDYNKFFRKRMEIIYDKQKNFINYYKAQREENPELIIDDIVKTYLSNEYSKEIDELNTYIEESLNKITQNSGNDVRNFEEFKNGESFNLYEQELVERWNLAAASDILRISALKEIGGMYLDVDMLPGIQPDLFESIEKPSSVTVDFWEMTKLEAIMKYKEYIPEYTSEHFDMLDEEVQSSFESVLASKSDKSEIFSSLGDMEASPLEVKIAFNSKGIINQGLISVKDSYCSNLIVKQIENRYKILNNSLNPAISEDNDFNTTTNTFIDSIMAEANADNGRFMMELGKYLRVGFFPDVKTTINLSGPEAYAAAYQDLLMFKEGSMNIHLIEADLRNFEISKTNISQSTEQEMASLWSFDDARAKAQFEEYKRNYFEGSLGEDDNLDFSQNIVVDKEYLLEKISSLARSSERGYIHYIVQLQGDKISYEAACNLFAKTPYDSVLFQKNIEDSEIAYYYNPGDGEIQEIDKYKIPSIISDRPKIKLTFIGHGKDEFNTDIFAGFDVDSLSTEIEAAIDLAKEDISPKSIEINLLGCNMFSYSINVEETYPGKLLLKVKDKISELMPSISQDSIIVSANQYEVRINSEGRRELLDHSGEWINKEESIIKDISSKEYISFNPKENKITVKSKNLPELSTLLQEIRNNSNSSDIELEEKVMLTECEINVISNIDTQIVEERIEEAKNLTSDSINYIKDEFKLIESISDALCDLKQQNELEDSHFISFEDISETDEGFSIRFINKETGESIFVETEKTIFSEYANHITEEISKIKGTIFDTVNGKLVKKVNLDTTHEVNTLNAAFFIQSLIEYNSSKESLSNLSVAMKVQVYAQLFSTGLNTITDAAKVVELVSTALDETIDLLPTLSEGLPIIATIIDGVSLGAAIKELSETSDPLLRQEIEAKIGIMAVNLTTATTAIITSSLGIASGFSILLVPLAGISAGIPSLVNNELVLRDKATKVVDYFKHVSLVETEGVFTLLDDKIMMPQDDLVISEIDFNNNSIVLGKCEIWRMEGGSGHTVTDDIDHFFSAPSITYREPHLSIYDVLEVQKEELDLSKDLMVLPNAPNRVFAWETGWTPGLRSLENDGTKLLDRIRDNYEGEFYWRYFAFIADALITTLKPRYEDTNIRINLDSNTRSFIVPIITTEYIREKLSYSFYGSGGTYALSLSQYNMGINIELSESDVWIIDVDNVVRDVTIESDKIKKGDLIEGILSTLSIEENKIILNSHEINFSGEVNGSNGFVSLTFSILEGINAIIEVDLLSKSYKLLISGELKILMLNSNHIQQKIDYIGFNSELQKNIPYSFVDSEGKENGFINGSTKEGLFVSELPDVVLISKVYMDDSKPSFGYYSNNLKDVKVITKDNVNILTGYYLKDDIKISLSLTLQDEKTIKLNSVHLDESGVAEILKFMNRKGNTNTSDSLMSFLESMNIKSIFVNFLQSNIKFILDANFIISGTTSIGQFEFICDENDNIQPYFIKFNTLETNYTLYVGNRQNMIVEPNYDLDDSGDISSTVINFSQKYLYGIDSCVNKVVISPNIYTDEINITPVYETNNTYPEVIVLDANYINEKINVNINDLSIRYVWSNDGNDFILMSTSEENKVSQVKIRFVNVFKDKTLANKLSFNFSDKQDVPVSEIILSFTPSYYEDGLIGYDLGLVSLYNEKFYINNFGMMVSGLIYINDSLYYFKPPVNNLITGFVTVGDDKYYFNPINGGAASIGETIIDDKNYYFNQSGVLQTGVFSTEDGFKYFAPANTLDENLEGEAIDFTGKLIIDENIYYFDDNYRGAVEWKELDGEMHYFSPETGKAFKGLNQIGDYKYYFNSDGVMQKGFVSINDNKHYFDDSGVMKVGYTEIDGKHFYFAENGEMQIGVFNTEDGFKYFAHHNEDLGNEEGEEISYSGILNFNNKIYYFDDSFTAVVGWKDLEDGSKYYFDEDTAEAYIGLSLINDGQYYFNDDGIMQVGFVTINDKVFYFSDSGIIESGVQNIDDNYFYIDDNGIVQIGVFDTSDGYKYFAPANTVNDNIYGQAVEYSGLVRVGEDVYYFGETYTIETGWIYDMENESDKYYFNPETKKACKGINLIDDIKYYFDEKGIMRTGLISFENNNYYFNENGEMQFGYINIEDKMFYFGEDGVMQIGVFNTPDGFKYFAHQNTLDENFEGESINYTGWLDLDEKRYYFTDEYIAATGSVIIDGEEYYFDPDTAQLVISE

Compound	inhibition
CCC(=O)N(C)C[C@@H]1Oc2ncc(C#Cc3cccnc3)cc2C(=O)N([C@@H](C)CO)C[C@@H]1C	0.973% (inactive)
COCC(=O)N(C)C[C@@H]1Oc2ncc(-c3ccccc3OC)cc2C(=O)N([C@@H](C)CO)C[C@@H]1C	-11.6% (inactive)
O=C(Cc1ccccc1)N1C[C@@H]2[C@H](c3ccccc31)[C@@H](CO)N2C(=O)Nc1ccc(F)cc1	1.65% (inactive)
C[C@H](CO)N1C[C@H](C)[C@H](CN(C)S(=O)(=O)c2cccs2)Oc2ccc(NC(=O)Nc3ccccc3)cc2C1=O	-11.1% (inactive)
C[C@@H]1CN([C@H](C)CO)C(=O)c2cc(C#CC3(O)CCCC3)cnc2O[C@H]1CN(C)Cc1ccncc1	0.916% (inactive)
CCOC(=O)c1ccc(NC(=S)N2CCCC2)cc1	1.01% (inactive)
COc1cccc(NC(=O)N[C@@H]2C=C[C@H](CC(=O)NCc3ccccn3)O[C@H]2CO)c1	-0.684% (inactive)
Oc1ccc(-c2[nH]ncc2-c2nc3ccccc3s2)c(O)c1	-1.73% (inactive)
COc1ccc2c3c(n(C)c2c1)[C@H](CO)N(C(C)=O)CC31CN(C(=O)c2cnccn2)C1	0.415% (inactive)
COc1ccc(Cl)cc1-n1c(=S)sc2c(=O)n(-c3ccc(F)cc3)c(SCC(=O)O)nc21	20.5% (active)
Cc1noc(C)c1S(=O)(=O)Nc1ccc2c(c1)C(=O)N([C@@H](C)CO)C[C@H](C)[C@@H](CN(C)C)OCCCC[C@@H](C)O2	-1.17% (inactive)
COc1ccccc1N1CC(O)=C(c2nc3ccccc3s2)C1=N	14.9% (active)
COCC(=O)Nc1ccc2c(c1)[C@H]1C[C@H](CC(=O)NCc3ccc(OC)cc3)O[C@@H](CO)[C@H]1O2	1.91% (inactive)
O=C(Nc1cccc(Cl)c1)N[C@H]1CC[C@H](CCNC(=O)C2CCOCC2)O[C@H]1CO	0.073% (inactive)
Cc1ccc(-c2cnc3c(c2)C(=O)N([C@H](C)CO)C[C@@H](C)[C@H](CN(C)Cc2ccccc2C(=O)O)O3)cc1	0.061% (inactive)
O=C(C1CCC1)N1CC(=O)N2[C@H](CO)[C@H](c3ccc(C#CCc4ccccc4)cc3)[C@@H]2C1	0.603% (inactive)
CN(C)c1ccc(C(=S)N2CCN(C(=S)Nc3ccc(Cl)cc3)CC2)cc1	17.4% (active)
C[C@H](CO)N1C[C@H](C)[C@H](CN(C)S(=O)(=O)c2ccccc2C#N)OCc2cn(nn2)CCCC1=O	-0.086% (inactive)
O=C(C1CCOCC1)N1CC2(C1)[C@H](c1ccccc1)[C@H](CO)N2Cc1ccc(Cl)cc1	-0.452% (inactive)
O=Cc1cn(Cc2ccc(F)cc2Cl)c2ccccc12	-0.141% (inactive)
Cc1noc(C)c1NC(=O)N[C@@H]1CC[C@H](CC(=O)Nc2ccccc2)O[C@H]1CO	2.14% (inactive)
C/C(=N\NC(=O)CSc1nc2ccccc2c(=O)n1-c1ccccc1C)c1cccs1	11.8% (active)
CO[C@@H]1CN(C)C(=O)c2cc(NC(C)=O)ccc2OC[C@H](C)N(Cc2ccccn2)C[C@H]1C	0.576% (inactive)
N#Cc1ccc(OCC(=O)NC(=O)NC2CCS(=O)(=O)C2)cc1 (stereo not given)	-2.43% (inactive)

Compound	inhibition
C[n+]1ccc(/C=C/c2c[nH]c3ccccc23)cc1	1.44% (inactive)
COc1ccccc1S(=O)(=O)N1CC[C@@H]2[C@H]1c1cc(-c3ccccc3)ccc1N[C@@H]2CO	-0.443% (inactive)
O=C(NC[C@H]1[C@@H](c2ccccc2)[C@H](CO)N1CC1CC1)c1cccnc1	-2.13% (inactive)
O=C(CCN1CCCCC1)N[C@H]1CC[C@H](CCNS(=O)(=O)c2ccc(F)cc2)O[C@@H]1CO	0.554% (inactive)
C[C@@H]1CN([C@H](C)CO)C(=O)c2cc(C3=CCCC3)cnc2O[C@H]1CN(C)C	0.146% (inactive)
CN1C(=O)c2cc(NC(=O)Nc3ccccc3F)ccc2OC[C@H]2O[C@H](CC(=O)NCc3ccc(-c4ccccc4)cc3)CC[C@H]21	-0.392% (inactive)
CC(C)NC(=O)N1[C@H](CO)[C@H](c2ccccc2)C12CN(C(=O)Cc1ccccc1)C2	-9.73% (inactive)
C[C@H]1CN([C@@H](C)CO)C(=O)c2cc(NS(=O)(=O)c3ccc(F)cc3)ccc2O[C@H]1CN(C)CC1CC1	-1.14% (inactive)
CNC[C@H]1OCCCC[C@H](C)Oc2ccc(NS(=O)(=O)c3ccc(Cl)cc3)cc2C(=O)N([C@@H](C)CO)C[C@@H]1C	0.862% (inactive)
C[C@H]1CN([C@@H](C)CO)C(=O)Cc2cc(N(C)C)ccc2O[C@@H]1CN(C)S(=O)(=O)c1ccc(F)cc1	-6.02% (inactive)
C[C@@H]1CN([C@H](C)CO)C(=O)c2cc(NC(=O)Nc3cccc4ccccc34)ccc2O[C@H]1CN(C)C(=O)Nc1ccccc1	-0.695% (inactive)
O=C(C[C@@H]1C[C@@H]2c3cc(NC(=O)c4ccc5c(c4)OCO5)ccc3O[C@@H]2[C@@H](CO)O1)NCc1ccc(Cl)cc1	1.53% (inactive)
O=C(C[C@H]1CC[C@H]2[C@@H](COC[C@H](O)CN2C(=O)c2ccccc2F)O1)NCc1ccccc1	0.135% (inactive)
O=C(Nc1cnccn1)c1cccnc1	1.15% (inactive)
COc1ccc(C#Cc2ccc([C@H]3[C@H]4CN(C(=O)c5ccncc5)CC(=O)N4[C@H]3CO)cc2)cc1	-0.009% (inactive)
COc1cccc2cc(C(N)=O)/c(=N\NC(=O)c3ccccc3)oc12	-0.164% (inactive)
COc1cc(/C=C2\C(=N)N3N=C(CC(=O)N4CCOCC4)SC3=NC2=O)cc(OC)c1OC	0.211% (inactive)
Cc1cccn2c(CNCC(C)Oc3cccnc3)c(C(=O)N3CCOCC3)nc12 (stereo not given)	-0.924% (inactive)
O=C(Nc1cccc(Cl)c1)N[C@@H]1CC[C@@H](CCNC(=O)C2CCOCC2)O[C@@H]1CO	-0.908% (inactive)
O=c1c([N+](=O)[O-])cccn1Cc1ccc(F)cc1Cl	38.4% (active)
C[C@@H]1CN([C@@H](C)CO)S(=O)(=O)c2ccc(/C=C/c3ccccc3)cc2O[C@H]1CN(C)C(=O)Nc1cc(F)ccc1F	-0.621% (inactive)
O=c1[nH]c(CN2CCOCC2)nc2scc(-c3ccccc3)c12	2.63% (inactive)
CO[C@H]1CN(C)C(=O)c2cc(NS(=O)(=O)CC(F)(F)F)ccc2OC[C@H](C)N(C(=O)c2ccc3c(c2)OCO3)C[C@H]1C	0.021% (inactive)
COc1cccc2cc(/C(C)=N/NC(=O)c3ccco3)oc12	14% (active)

Compound	inhibition
CC(C)NC(=O)Nc1ccc2c(c1)C(=O)N([C@H](C)CO)C[C@H](C)[C@@H](CN(C)C)OCCCC[C@H](C)O2	0.315% (inactive)
O=C(Cc1ccccn1)N[C@H]1CC[C@H](CCn2cc(-c3ccc(F)cc3)nn2)O[C@H]1CO	-7.26% (inactive)
CC(OC(=O)c1cccnc1Cl)C(=O)NC1CCCCC1 (stereo not given)	15.9% (active)
Cc1ccc(-c2ccc(=O)n(Cc3ccc(F)cc3Cl)n2)cc1	0.329% (inactive)
C[C@H]1CN([C@@H](C)CO)C(=O)Cc2cc(NC(=O)Cn3cnnn3)ccc2O[C@H]1CN(C)CC1CC1	0.02% (inactive)
CCOc1ccc(C(CC(=O)O)n2cnnn2)cc1OC (stereo not given)	1.46% (inactive)
Cc1ccc(C)c(OCC(=O)NNC(=O)C2CCC2)c1	1.49% (inactive)
CCOc1ccc(C(CC(=O)O)NC(=O)C23CC4CC(CC(C4)C2)C3)cc1OC (stereo not given)	12.9% (active)
CC(C)NC(=O)N1C[C@@H]2[C@H](c3ccccc31)[C@@H](CO)N2Cc1ccc(Cl)cc1	-0.718% (inactive)
CCCC#Cc1ccc([C@@H]2[C@@H](CO)N3C(=O)CN(C(=O)Nc4cccc(F)c4)C[C@H]23)cc1	0.796% (inactive)
O=C(CN1CCSCC1)N/N=C/c1ccc(Cl)cc1	1.98% (inactive)
CO[C@H]1O[C@H](CO)[C@@H](OC(=O)Nc2ccc(C(F)(F)F)cc2)[C@H](OC(=O)Nc2ccc3c(c2)OCO3)[C@H]1OC(=O)Nc1ccc2c(c1)OCO2	0.426% (inactive)
CCC(=O)N1C[C@@H](C)[C@H](OC)CN(C)C(=O)c2ccc(NC(=O)COC)cc2OC[C@@H]1C	-0.964% (inactive)
C[C@@H]1CN([C@H](C)CO)C(=O)CCCn2cc(nn2)CO[C@@H]1CN(C)C(=O)Nc1ccc(-c2cccs2)cc1	-8.3% (inactive)
COc1ccc2c3c(n(C)c2c1)[C@H](CO)N(C(=O)C1CCCC1)CC31CCN(C(=O)c2ccncc2)CC1	0.361% (inactive)
COCC(=O)Nc1ccc2c(c1)C(=O)N(C)[C@@H]1CC[C@H](CC(=O)NCCc3ccccc3)O[C@@H]1CO2	-0.476% (inactive)
C/C(=N\NC(=O)COc1c(C)cccc1C)c1cccs1	0.614% (inactive)
COc1cccc2cc(C(=O)NCc3ccc(C)cc3)c(=N)oc12	0.357% (inactive)
COC1=C/C(=C/c2c(N)n3nc(CC(=O)N4CCOCC4)sc3nc2=O)C=CC1=O	11.3% (active)
CC(Oc1ccc(Br)cc1)C(=O)NC1CCCCCC1 (stereo not given)	2.69% (inactive)
CO[C@@H]1CC[C@H]2CCN(C)C(=O)[C@@H](C)CN(C)C(=O)c3cccc(C#N)c3OC[C@@H]1O2	0.637% (inactive)
O=C(OCC(=O)N1CCOCC1)c1ccc(N2CCOCC2)c([N+](=O)[O-])c1	0.627% (inactive)
